Reference: PubChem BioAssay AID2551 (National Center for Advancing Translational Sciences (NCATS), 2010)
In all, about 310,000 compounds went through this assay and about 17,000 (5.5%) were called active. Not shown: some 11% with an inconclusive outcome. The list comes from a sample in which actives are over-represented; it also holds similar structures and randomly drawn compounds. A number with no mark means an inactive call. The call rests on the fitted dose curve; in most records, active means well fitted inhibition curve with a large enough effect; inconclusive means small, poorly fitted or top-dose-only effect, or effect the other way; inactive means no such curve, though single readings can be large or run the other way.

Target: Nuclear receptor ROR-gamma (Mus musculus) (UniProt P51450)
Assay: qHTS for inhibitors of ROR gamma transcriptional activity; further: nearly all actives have a fitted effect of over 60% in size
Conditions: Drosophila S2 Gal4-RORgamma UAS-luciferase reporter, 20 h; series mostly up to 53.6 µM; activity change, negative = inhibition: at the top concentration
Description: NIH Molecular Libraries Probe Production Network [MLPCN] NIH Chemical Genomics Center [NCGC] MLPCN Grant: R03 DA026211-01 Assay Provider: Dan Littman, New York University Assay Overview: The retinoic acid-related orphan receptor (ROR) gamma is a transcription factor that has a central role in the differentiation of Th17 cells, a subset of T helper cells that secrete the inflammatory cytokines IL-17, IL-17F, and IL-22. Th17 cells have been implicated in graft versus host disease, autoimmune disease and asthma. ROR gamma is induced in naive T helper cells in the presence of TGF-beta combined with IL-6, IL-21, or IL-23, and thereafter directs the expression of the Th17 lineage cytokines. To study the mechanism of action of ROR gamma, an insect cell-based assay was screened. This Drosophila Schneider cell line was stably transfected with two vectors: a gene expressing a fusion of the Gal4 DNA binding domain and ROR gamma transactivation domain under the control of the metallothionine promoter and a Photinus luciferase reporter regulated by the Gal4 binding site enhancer, UAS. […] Small molecule inhibitors of ROR gamma activity are detected by a decrease in luciferase reporter activity.
Assay Protocol Summary: For screening, 600 cells in 4 uL/well were dispensed into white solid 1536-well plates (Grenier) using a solenoid-based dispenser. Following transfer of 23 nL compound or DMSO vehicle by a pin tool, the plates were incubated 1 hr at ambient temperature, and 1 uL/well copper sulfate (700 uM final concentration) was added. The plates were centrifuged 15 s at 1000 RPM and incubated 20 hr at ambient temperature. After addition of 1.5 uL Photinus luciferase detection reagent, the plates were incubated 10 min at ambient temperature and then read by an ViewLux (Perkin Elmer) to detect luminescence. Keywords: NIH Roadmap, MLPCN, MLI, MLSMR, qHTS, NCGC, qHTS, nuclear hormone receptor, retinoic acid-related orphan receptor, ROR gamma
On the % scale 0 is the no-effect control and ±100 the full control effect; potency means the concentration at half of the fitted maximal effect.

Chain of Nuclear receptor ROR-gamma (Mus musculus) (P51450 whole entry, looked up): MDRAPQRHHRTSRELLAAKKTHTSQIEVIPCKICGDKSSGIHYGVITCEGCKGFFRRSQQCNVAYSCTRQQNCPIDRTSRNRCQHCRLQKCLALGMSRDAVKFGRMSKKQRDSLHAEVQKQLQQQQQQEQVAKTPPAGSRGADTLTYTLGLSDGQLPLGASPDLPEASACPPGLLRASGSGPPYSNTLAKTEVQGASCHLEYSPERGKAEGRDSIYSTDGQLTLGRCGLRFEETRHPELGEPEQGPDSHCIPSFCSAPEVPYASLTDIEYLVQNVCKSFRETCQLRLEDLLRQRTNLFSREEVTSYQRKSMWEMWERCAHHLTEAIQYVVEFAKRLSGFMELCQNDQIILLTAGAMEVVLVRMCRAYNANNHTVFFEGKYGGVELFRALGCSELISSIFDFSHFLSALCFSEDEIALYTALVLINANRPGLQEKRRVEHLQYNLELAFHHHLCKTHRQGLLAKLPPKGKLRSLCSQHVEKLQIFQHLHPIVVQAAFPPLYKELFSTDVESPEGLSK

Row | SMILES | activity change, negative = inhibition [%] | Potency
1 | CC(C)(c1ccc(OC[C@@H]2CO2)cc1)c1ccc(OC[C@H]2CO2)cc1 | -11.2 | 
2 | COc1cc2c(cc1OC)[C@@H]1C(=O)c3ccc(O)c(CC=C(C)C)c3OC1CO2 (some centres undefined) | 11.8 | 
3 | Cc1nc2ccccn2c1P(=S)(N1CCCCC1)N1CCCCC1 |  | 7.08 µM (active)
4 | c1csc(CN2CCCC3(CCNCC3)C2)n1 | -23.1 | 
5 | N#CCCCl |  | inactive
6 | Clc1ccccc1 | 2.46 | 
7 | c1ccc2sc(N3CCNCC3)nc2c1 | -0.416 | 
8 | CCC1(c2ccccc2)C(=O)NC(=O)N(C)C1=O (centres undefined) | 20.7 | 
9 | O=C1CCc2cccc3c2N1CC3 | -10.2 | 
10 | CCCCC/C=C\C/C=C\C/C=C\C=C\[C@H](CCCC(=O)O)OO | -25.9 | 
11 | CC(=O)[O][Sn]([c]1ccccc1)([c]1ccccc1)[c]1ccccc1 |  | 0.891 µM (active)
12 | c1ccc(CN2CC[C@@]3(CCCNC3)C2)cc1 | -4.86 | 
13 | COC([CH2][Hg])CNC(=O)c1ccccc1OCC(=O)O (centres undefined) | -0.223 | 
14 | CN1CCCC(=C(c2cccs2)c2cccs2)C1 | 0.594 | 
15 | COC1CC(OC2CC[C@@]3(C=O)C4CC[C@]5(C)C(C6=CC(=O)OC6)CC[C@@]5(O)C4CC[C@]3(O)C2)OC(C)C1O (some centres undefined) | 1.32 | 
16 | O=C(NC(=S)N1C[C@H]2C[C@H](C1)c1cccc(=O)n1C2)c1ccc(F)cc1 |  | 11.2 µM (active)
17 | c1ccc2sc(C3CCCNC3)nc2c1 (centres undefined) | 1.38 | 
18 | COc1ccc(CN2CCN(c3ccccc3F)CC2)c(OC)c1 | 9 | 
19 | N[C@H](C(=O)O)c1cc(=O)[nH]o1 | -0.853 | 
20 | COc1cccc(-c2nc3ccc(N4CCN(C)CC4)cc3[nH]2)c1 |  | 1.12 µM (active)
21 | CC[N+](C)(CC)CCC[n+]1c(-c2ccccc2)c2cc(N)ccc2c2ccc(N)cc21 |  | 3.16 µM (active)
22 | O=c1[nH]c(=S)n(C2CC2)c(O)c1/C=N/N1CCOCC1 | -6.79 | 
23 | CN(C)C[C@H]1CCCC[C@]1(O)c1cccc(O)c1 | -2.52 | 
24 | c1ccc(CCCCN2CCC(c3ccccc3)CC2)cc1 | -10.4 | 
